Records with an inconclusive call do not appear. Activity calls are given as the source filed them. Unless noted, calls follow the shape of the full dose curve.
Columns and labels:
[1] = Nuclear factor erythroid 2-related factor 2/antioxidant responsive element (Nrf2/ARE) small molecule agonists: qHTS cell viability counter screen in human keratinocytes (AID 1919968; active = well fitted curve in the direction sought with a large enough effect in the repeat runs; an effect the other way counts as inactive or inconclusive; also: nearly all actives have a fitted effect of over 55% in size)
Method in brief: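 CellTiter-Fluor fluorescence, read 1 h after reagent, gave viability in the same wells as the ARE-luciferase assay. KeratinoSens cells (1,500/well) had 23 h compound exposure at 37 C/5% CO2 following 5 h plating.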

[2] = molecular target: Gonadotropin-releasing hormone receptor (Homo sapiens) (UniProt P30968); test: Human gonadotropin-releasing hormone receptor (GnRHR) small molecule agonists, calcium flux assay in GnRHR-HEK293 cells (AID 1920063); also: nearly all actives have a fitted effect of over 35% in size
Method in brief: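 Agonist mode: compounds at 15 concentrations, in triplicate, went onto calcium dye-loaded GnRHR-HEK293 cells. Intracellular calcium was then followed as 480/540 nm fluorescence at 1 s intervals over 3 min.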

[3] = molecular target: KiSS-1 receptor (Homo sapiens) (UniProt Q969F8); test: Human kisspeptin (KISS1R) small molecule agonists, calcium flux assay in KISS1R-HEK293 cells (AID 1920064; active = well fitted curve in the direction sought with a large enough effect in the repeat runs; an effect the other way counts as inactive or inconclusive)
Method in brief: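 Agonist mode: intracellular calcium rise tracked at 1 s intervals over 3 min (480/540 nm) immediately after compound addition to dye-loaded KISS1R-HEK293 stable cells. Each compound tested at 15 concentrations in triplicate.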

[4] = G protein-coupled receptor (GPCR) small molecule agonists, calcium flux assay: HEK293 wild type cell line counter screen (AID 1920065)
Method in brief: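 Calcium flux counter screen: compound added in agonist mode at 15 concentrations in triplicate to dye-loaded parental HEK293 cells. Fluorescence (480/540) read kinetically for 3 min; ATP served as positive control.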

[5] = p53 small molecule agonists, cell-based qHTS assay with human liver microsomes (AID 1963577);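 also: p53 response element beta-lactamase reporter cells with liver microsomes plus NADPH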
Method in brief: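 With metabolic activation: human liver microsomes (0.5 mg/mL final) plus NADPH (0.5 mg/mL final) added alongside compounds to p53RE-bla cells; 16 h 37 C exposure; beta-lactamase read by LiveBLAzer fluorescence.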

[6] = p53 small molecule agonists, cell-based qHTS assay with rat liver microsomes (AID 1963578)
Method in brief: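 Metabolic activation by rat liver microsomes and NADPH, each 0.5 mg/mL final, added right after compounds to p53RE-bla reporter cells (4,000/well, plated 5 h earlier). 16 h at 37 C, then LiveBLAzer substrate for 2 h at room temperature in the dark; fluorescence read-out.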

[7] = p53 small molecule agonists, cell-based qHTS assay with human liver microsomes: qHTS cell viability counter screen (AID 1963579); also: nearly all actives have a fitted effect of over 45% in size
Method in brief: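 Metabolic activation used human liver microsomes and NADPH, both 0.5 mg/mL final, over 16 hours at 37 C on p53RE-bla cells (4,000/well). Cytotoxicity measured by CellTiter-Glo luminescence, 30 min at room temperature.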

[8] = p53 small molecule agonists, cell-based qHTS assay with rat liver microsomes: qHTS cell viability counter screen (AID 1963580); also: nearly all actives have a fitted effect of over 45% in size
Method in brief: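 Cytotoxicity counter screen: intracellular ATP read by CellTiter-Glo luminescence in the p53 reporter wells. HCT-116 p53RE-bla cells were treated for 16 h at 37 C alongside rat liver microsomes and NADPH, each 0.5 mg/mL final.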

[9] = molecular target: 5-hydroxytryptamine receptor 2A (Homo sapiens) (UniProt P28223); test: 5-hydroxytryptamine receptor 2A (HTR2A) small molecule antagonists, cell-based qHTS assay (AID 1963586); also: nearly all actives have a fitted effect of over 45% in size
Method in brief: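 CHO cells stably expressing human HTR2A were plated for 18 h at 37 C, then loaded with calcium dye for 1 h. Compounds were preincubated 5 min at room temperature before DOI (4 nM solution) was added. Kinetic fluorescence was read for 3 min.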

[10] = molecular target: 5-hydroxytryptamine receptor 2A (Homo sapiens) (UniProt P28223); test: 5-hydroxytryptamine receptor 2A (HTR2A) small molecule agonists, cell-based qHTS assay (AID 1963587); also: nearly all actives have a fitted effect of over 30% in size
Method in brief: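 Kinetic calcium-flux fluorescence (2 min, 1 sec intervals) after compound addition in agonist mode. HTR2A-CHO cells were cultured 18 h, then dye-loaded 1 h at 37 C.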

[11] = molecular target: Muscarinic acetylcholine receptor M1 (Homo sapiens) (UniProt P11229); test: Cholinergic receptor muscarinic 1 (CHRM1) small molecule antagonists, cell-based qHTS assay (AID 1963588); also: nearly all actives have a fitted effect of over 40% in size
Method in brief: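 Compounds were tested at 15 concentrations in three independent runs. Dye-loaded CHRM1-CHO cells were exposed 5 min at room temperature before stimulation by acetylcholine added at 50nM. Intracellular calcium was read kinetically on FDSS for 3 min.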

[12] = molecular target: Muscarinic acetylcholine receptor M1 (Homo sapiens) (UniProt P11229); test: Cholinergic receptor muscarinic 1 (CHRM1) small molecule agonists, cell-based qHTS assay (AID 1963589); also: nearly all actives have a fitted effect of over 35% in size
Method in brief: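 Agonist-mode calcium-flux screen: compounds at 15 concentrations, three independent runs, were pin-transferred onto dye-loaded human CHRM1-CHO cells. Fluorescence was then recorded kinetically every second over minutes.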

[13] = cAMP Responsive Elements (CRE) small molecule agonists, cell-based qHTS assay (AID 1963590)
Method in brief: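 Agonist mode: compound added to CRE-bla HEK 293T cells (2,000/well, 18 h after plating) for 3 h at 37 C/5% CO2. Reporter activity detected via FRET beta-lactamase substrate, 2 h room-temperature loading.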

[14] = cAMP Responsive Elements (CRE) small molecule antagonists, cell-based qHTS assay (AID 1963591; active = well fitted inhibition curve with a large enough effect in the signal ratio in the repeat runs, not every such curve was filed as active; the % refers to the signal ratio)
Method in brief: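 Antagonist mode: compounds are added alongside the adenylyl cyclase activator NKH477 (0.25 uM final) to CRE-bla HEK293T cells for 3 h. LiveBLAzer FRET substrate, 2 h at room temperature, reports bla expression.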

[15] = molecular target: Beta-2 adrenergic receptor (Homo sapiens) (UniProt P07550); test: Adrenergic beta2 receptor (ADRB2) small molecule antagonists, cell-based qHTS assay (AID 1963592); also: series mostly up to about 92 µM; nearly all actives have a fitted effect of over 50% in size
Method in brief: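 Assay format: CHO-ADRB2 cells, 18-20hr seeding at 37C/5% CO2, then compound plus 1nM isoproterenol agonist mix for 0.5hr RT. Homogeneous time-resolved fluorescence cAMP detection after 1hr, expressed as 665/615 nm ratio.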

[16] = molecular target: D(2) dopamine receptor (Homo sapiens) (UniProt P14416); test: Dopamine D2 receptor (DRD2) small molecule agonists, cell-based qHTS assay (AID 1963594); also: nearly all actives have a fitted effect of over 35% in size
Method in brief: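 cAMP accumulation in DRD2-HEK293 cells measured by HTRF after 1 h detection; compounds added 10 min before NKH477 (200nM […]) forskolin-analogue stimulation, 30 min at room temperature, with Ro20-1724 present at 0.1 mM final.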

[17] = molecular target: D(2) dopamine receptor (Homo sapiens) (UniProt P14416); test: Dopamine D2 receptor (DRD2) small molecule antagonists, cell-based qHTS assay (AID 1963595; active = well fitted inhibition curve with a large enough effect in the signal ratio in the repeat runs, with a control signal flat; the % refers to the signal ratio)
Method in brief: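 Antagonist mode in DRD2-HEK293 cells: after compound addition with 0.1 mM Ro20-1724, cells received quinpirole (12 nM) and NKH477 (200 nM) for 30 min at room temperature; HTRF cAMP read after 1 h detection.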

[18] = p53 small molecule agonists, cell-based qHTS assay: qHTS cell viability counter screen (AID 1963581); also: nearly all actives have a fitted effect of over 45% in size
Method in brief: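 Counter screen read by CellTiter-Glo luminescence (ATP content, 30 min at room temperature), run in the same wells as the beta-lactamase reporter read. HCT-116 p53RE-bla cells saw compounds for 16 h at 37 C.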

[19] = p53 small molecule agonists, cell-based qHTS assay (AID 1963582; active = well fitted activation curve with a large enough effect in the signal ratio in the repeat runs, not every such curve was filed as active; the % refers to the signal ratio)
Method in brief: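 Read-out is beta-lactamase FRET fluorescence after 2 h at room temperature with LiveBLAzer B/G substrate. p53 response element-bla cells were treated 16 h at 37 C with compounds in DMSO, added 5 h after seeding.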

[20] = molecular target: Beta-2 adrenergic receptor (Homo sapiens) (UniProt P07550); test: Adrenergic beta2 receptor (ADRB2) small molecule agonists, cell-based qHTS assay (AID 1963593);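 also: CHO cells stably overexpressing human ADRB2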
Method in brief: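 CHO cells stably over-expressing ADRB2 were plated overnight at 37C, then dosed with compounds plus a stimulation mix containing 100uM IBMX and 25uM Ro-20-1724 for 0.5hr at room temperature. cAMP was measured by HTRF competition, 1hr.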

Measured: Potency

Chain of Beta-2 adrenergic receptor (Homo sapiens) (P07550 whole entry, looked up): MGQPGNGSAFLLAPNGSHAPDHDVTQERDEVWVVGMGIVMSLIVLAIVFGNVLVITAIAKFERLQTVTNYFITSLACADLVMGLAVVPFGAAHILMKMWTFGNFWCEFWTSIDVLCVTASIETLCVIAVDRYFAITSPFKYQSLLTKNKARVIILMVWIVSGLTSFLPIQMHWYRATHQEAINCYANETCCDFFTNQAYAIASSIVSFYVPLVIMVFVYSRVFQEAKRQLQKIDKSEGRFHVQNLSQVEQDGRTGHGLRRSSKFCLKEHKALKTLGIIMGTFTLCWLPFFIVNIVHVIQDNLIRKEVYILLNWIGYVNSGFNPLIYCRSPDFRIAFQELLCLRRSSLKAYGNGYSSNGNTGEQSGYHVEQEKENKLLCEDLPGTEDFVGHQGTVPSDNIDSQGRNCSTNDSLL
Chain of D(2) dopamine receptor (Homo sapiens) (P14416 whole entry, looked up): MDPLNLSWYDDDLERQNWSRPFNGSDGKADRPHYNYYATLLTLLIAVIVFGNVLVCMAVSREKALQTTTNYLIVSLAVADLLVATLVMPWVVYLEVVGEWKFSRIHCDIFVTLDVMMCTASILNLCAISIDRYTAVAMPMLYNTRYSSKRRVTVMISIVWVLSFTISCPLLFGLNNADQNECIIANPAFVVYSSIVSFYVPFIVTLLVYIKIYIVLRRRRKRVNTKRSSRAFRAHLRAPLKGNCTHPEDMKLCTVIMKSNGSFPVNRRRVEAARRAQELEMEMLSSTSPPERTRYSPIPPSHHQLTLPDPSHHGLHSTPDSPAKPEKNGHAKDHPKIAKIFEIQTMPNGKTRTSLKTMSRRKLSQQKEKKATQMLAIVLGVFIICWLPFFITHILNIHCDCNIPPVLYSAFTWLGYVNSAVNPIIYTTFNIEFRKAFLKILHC
Chain of Gonadotropin-releasing hormone receptor (Homo sapiens) (P30968 whole entry, looked up): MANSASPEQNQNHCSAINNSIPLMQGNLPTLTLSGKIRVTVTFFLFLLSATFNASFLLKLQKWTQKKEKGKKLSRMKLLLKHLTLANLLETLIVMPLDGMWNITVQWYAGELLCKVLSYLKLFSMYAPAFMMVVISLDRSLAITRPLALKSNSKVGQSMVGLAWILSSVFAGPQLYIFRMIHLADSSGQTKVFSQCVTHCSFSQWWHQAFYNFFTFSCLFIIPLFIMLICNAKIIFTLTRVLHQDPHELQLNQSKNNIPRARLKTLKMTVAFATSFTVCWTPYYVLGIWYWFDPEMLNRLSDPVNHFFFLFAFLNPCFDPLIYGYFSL
Chain of 5-hydroxytryptamine receptor 2A (Homo sapiens) (P28223 whole entry, looked up): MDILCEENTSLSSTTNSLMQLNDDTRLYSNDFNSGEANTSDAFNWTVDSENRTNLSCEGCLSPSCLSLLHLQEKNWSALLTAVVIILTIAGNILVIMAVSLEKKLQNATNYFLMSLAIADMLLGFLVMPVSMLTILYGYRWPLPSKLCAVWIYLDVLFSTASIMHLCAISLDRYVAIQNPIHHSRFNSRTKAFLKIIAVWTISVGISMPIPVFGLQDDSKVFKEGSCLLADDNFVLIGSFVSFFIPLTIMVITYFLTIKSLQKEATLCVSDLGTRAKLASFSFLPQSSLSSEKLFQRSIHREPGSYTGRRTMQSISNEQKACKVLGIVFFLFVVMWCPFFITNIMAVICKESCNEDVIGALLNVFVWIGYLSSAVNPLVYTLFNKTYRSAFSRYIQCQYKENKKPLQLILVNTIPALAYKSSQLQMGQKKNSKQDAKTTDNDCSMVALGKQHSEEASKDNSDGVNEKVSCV
Chain of Muscarinic acetylcholine receptor M1 (Homo sapiens) (P11229 whole entry, looked up): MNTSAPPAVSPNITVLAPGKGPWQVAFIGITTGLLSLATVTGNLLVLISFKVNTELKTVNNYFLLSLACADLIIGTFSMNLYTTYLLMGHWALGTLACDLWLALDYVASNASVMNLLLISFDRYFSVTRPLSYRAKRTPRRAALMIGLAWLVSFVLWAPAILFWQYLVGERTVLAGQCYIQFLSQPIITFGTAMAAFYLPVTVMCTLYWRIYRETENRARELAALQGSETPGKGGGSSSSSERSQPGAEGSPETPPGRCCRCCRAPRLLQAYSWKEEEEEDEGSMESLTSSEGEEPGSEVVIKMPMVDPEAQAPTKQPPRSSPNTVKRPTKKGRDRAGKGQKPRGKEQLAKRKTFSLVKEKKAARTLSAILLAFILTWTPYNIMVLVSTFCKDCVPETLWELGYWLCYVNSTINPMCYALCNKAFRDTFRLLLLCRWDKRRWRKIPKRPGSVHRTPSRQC
Chain of KiSS-1 receptor (Homo sapiens) (Q969F8 whole entry, looked up): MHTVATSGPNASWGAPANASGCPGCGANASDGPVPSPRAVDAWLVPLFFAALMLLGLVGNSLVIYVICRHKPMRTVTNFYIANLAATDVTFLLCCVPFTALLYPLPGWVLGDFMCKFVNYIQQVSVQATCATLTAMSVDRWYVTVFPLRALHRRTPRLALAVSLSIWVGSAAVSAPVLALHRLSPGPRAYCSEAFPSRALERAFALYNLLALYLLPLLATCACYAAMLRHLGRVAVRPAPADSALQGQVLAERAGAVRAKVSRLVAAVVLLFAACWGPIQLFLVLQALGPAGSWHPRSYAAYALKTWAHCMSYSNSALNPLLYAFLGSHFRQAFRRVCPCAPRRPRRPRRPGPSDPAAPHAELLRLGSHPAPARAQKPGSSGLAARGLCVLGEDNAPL

CCOC(=O)CC(C)O (stereo unspecified)
not listed: [18] | [19] | [20]
inactive: all other assays above

CC(C)(C)C1CCC(=O)CC1
not listed: [7] | [20]
inactive: all other assays above

CNC(=O)c1c(I)c(NC(=O)CCCCC(=O)Nc2c(I)c(C(=O)O)c(I)c(C(=O)NC)c2I)c(I)c(C(=O)O)c1I
not listed: [6] | [9]
inactive: all other assays above

[O-][n+]1cccc(/C(Cl)=N/OC[C@@H](O)CN2CCCCC2)c1
not listed: [6] | [9] | [11] | [12] | [13] | [20]
inactive: all other assays above

CCN(CC)C(=O)N1CCN(C)CC1
not listed: [4] | [7] | [13]
inactive: all other assays above

CCc1cccc(C)c1
not listed: [3] | [18] | [20]
inactive: all other assays above

O=C(O)c1cccc(Oc2ccccc2)c1
not listed: [6] | [13] | [14] | [15] | [18]
inactive: all other assays above

— PubChem BioAssay (Tox21)
